{
  "source": "PubChem BioAssay (NCATS)",
  "note": "Values without a mark were called inactive. Calls come from the whole dose curve; as a rule, active = well fitted curve in the direction sought with a large enough effect; inconclusive = small, poorly fitted or top-dose-only effect, or another doubt; inactive = no such curve, though single readings can be large or run the other way.",
  "data": [
    {"test": "Validation qHTS assay for inhibitors of Activation Induced Cytidine Deaminase (AID): UDG Counterscreen signal (AID 1347427); note: 0% is about no effect", "settings": "biochemical UDG counterscreen, fluorescence signal; series mostly up to 115 µM; activity, negative = inhibition: at the top concentration", "source_text": "Assay Provider (PI) Patricia Gearhart Ph.D.\nNational Institute on Aging\nNational Institute of Health (NIH), Bethesda, MD\nAssay Provider (PI) Rahul Kohli Ph.D.\nPerelman School of Medicine\nUniversity of Pennsylvania, Philadelphia, PA\nActivation-Induced Deaminase (AID) is a cytosine deaminase which converts cytosine into uracil within stretches of ssDNA. The presence of uracil in DNA initiates a cascade of mutagenic DNA repair to introduce point mutations and DNA double strand breaks. Specific targeting of AID to the immunoglobulin heavy chain loci (Igh) promotes mutagenesis in the antibody variable region for somatic hypermutation (SHM) or switch regions leading to class switch recombination (CSR). However, AID also plays a role in accumulating unnecessary mutations across the genome. Mis-targeting of AID results in the initiation of tumor development and leads to greater drug resistance among cancer cells when continually expressed. To identify an AID inhibitor, a small molecule library will be screened in collaboration with NCATS core facility at NIH. To confirm biological function, inhibitors will be examined in an in vitro murine B-cell activation assay and subsequent secondary validation screens. Top molecules will be further screened to identify inhibitory efficacy against a wild type primary splenocytes assay. Using these approaches, we hope to identify a small molecule with great efficacy and low toxicity for use as a molecular probe to further characterize AID's intricacies, or even as a therapeutic.\nA FRET based analysis of cytosine deamination, was developed to identify potential inhibitors of AID catalytic activity. This screen has two signal output, Read 1 evaluates the AID inhibition response. The second readout (Read 2) evaluates UDG response and is uses as a counterscreen to exclude false positive inhibitors. Inhibition in AID and inactivity in the UDG signal is the desired outcome for this assay.\nSEQUENCE No. (e.g., 1, 2, 3, etc.); […] (e.g., Cells, Incubation, Reagent, etc.); VALUE; DESCRIPTION\n1a; Reagent; 3 uL; [4/3x] 1 uM AID/2.67 U/mL UDG\n1b; Reagent; 3 uL; 2 U/mL UDG\n1c; Reagent; 3 uL; 1 uM AID\n2a; Compound; 46 nL; Follow-up plates (0.64 uM - 10 mM)\n2b; Control; 46 nL; ATA ([…] - 10 mM)\n3; Time; 10 min; incubation at room temperature\n5; Time; 4 hr; incubation at room temperature\n6; Reagent; 4 uL; [2x] 250 mM NaOH\n7; Time; 15 sec; centrifuge at 1000 rpm\n8; Time; 30 min; incubation at room temperature\n9a; Detection; fluorescence (Read 1: AID); EnVision (PerkinElmer) plate reader, 540 excitation and 590 emission filters\n9b; Detection; fluorescence (Read 2: UDG); EnVision (PerkinElmer) plate reader, 560 excitation and 665 emission filters\nNOTES (numbers refer to sequence above)\n1a; Reagents were dispensed in a medium-binding black solid-bottom Greiner plates (789176F) using a BioRptr liquid dispenser. Dispense 3 uL of [4/3x] 1 uM AID (provided by Kohli lab) and [4/3x] 2 U/mL UDG (NEB M0280L) into columns 1, 2, 5 to 48.\n1b; Dispense 3 uL of [4/3x] 2 U/mL UDG into column 3.\n1c; Dispense 3 uL of [4/3x] 1 uM AID into column 4.\n2b; 10 mM Aurintricarboxylic Acid (Sigma A1895) (ATA, 8-point, n = 2, 1:2.5 dilution in column 2) double pin-transferred (Dip Factor = 2) using the Kalypsys (Wako USA) pintool equipped with a 1536 pinhead for a [final] range of 186 nM - 114 uM.\n3; Room temperature incubation.\n4; Dispense 1 uL of substrate mixture from the Kohli lab [4x] […] DJC20 and [4x] 250 nM DJC23 into columns 1 to 48 .\n5; Room temperature incubation.\n6; Dispense 4 uL of substrate mixture [2x] 250 mM NaOH into columns 1 to 48.\n7; Centrifugation step to remove bubbles.\n8; Room temperature incubation\n9a; Fluorescence signal (column label AID) was read using the EnVision plate reader. Excitation filter = 540(8) nm, barcode = 311; Emission filter = 590(20) nm, barcode = 217; Mirror = D555, barcode = 405.\n9b; Fluorescence signal (column label UDG) was read using the EnVision plate reader. […]", "units": {"activity, negative = inhibition": "%"}, "values": [
      {"compound": "C[C@]12CCC(=O)C=C1CC[C@@H]1[C@@H]2C(=O)C[C@@]2(C)[C@H]1CC[C@]2(O)C(=O)CO", "activity, negative = inhibition": -4.23},
      {"compound": "CCCN(CCC)CCc1cccc2c1CC(=O)N2", "activity, negative = inhibition": 7.37},
      {"compound": "CNCCCN1c2ccccc2CCc2ccccc21", "activity, negative = inhibition": 9.9},
      {"compound": "NC(N)=N/N=C/c1c(Cl)cccc1Cl", "activity, negative = inhibition": 6.51},
      {"compound": "C[C@]12CCC(=O)C=C1CC[C@@H]1[C@@H]2CC[C@@]2(C)[C@H]1CC[C@]2(O)C(=O)CO", "activity, negative = inhibition": -1.75},
      {"compound": "CCCNC(C)C(=O)Nc1ccccc1C", "note": "(stereo not given)", "activity, negative = inhibition": 11.8},
      {"compound": "COC(=O)C1=C(C)NC(C)=C(C(=O)OCCN(C)Cc2ccccc2)C1c1cccc([N+](=O)[O-])c1", "note": "(stereo not given)", "activity, negative = inhibition": -5.2},
      {"compound": "NCCCNCCSP(=O)(O)O", "activity, negative = inhibition": 13.1},
      {"compound": "OC(CCN1CCCCC1)(c1ccccc1)C1CCCCC1", "note": "(stereo not given)", "activity, negative = inhibition": 12.5},
      {"compound": "COCCc1ccc(OCC(O)CNC(C)C)cc1", "note": "(stereo not given)", "activity, negative = inhibition": 8.83},
      {"compound": "CN1CCN(C2=Nc3ccccc3Oc3ccc(Cl)cc32)CC1", "activity, negative = inhibition": -11.7},
      {"compound": "NC1=NCC2c3ccccc3Cc3ccccc3N12", "note": "(stereo not given)", "activity, negative = inhibition": 12.1},
      {"compound": "CN(C)[C@@H]1C(=O)C(C(N)=O)=C(O)[C@@]2(O)C(=O)C3=C(O)c4c(O)ccc(Cl)c4[C@@H](O)[C@H]3C[C@@H]12", "activity, negative = inhibition": 12},
      {"compound": "CN1C[C@H](C(=O)N[C@]2(C)O[C@@]3(O)[C@@H]4CCCN4C(=O)[C@H](Cc4ccccc4)N3C2=O)C[C@@H]2c3cccc4[nH]cc(c34)C[C@H]21", "activity, negative = inhibition": 12.6},
      {"compound": "CC(=O)Nc1nnc(S(N)(=O)=O)s1", "activity, negative = inhibition": 11.7},
      {"compound": "CCn1cc(C(=O)O)c(=O)c2cc3c(cc21)OCO3", "activity, negative = inhibition": -4.34},
      {"compound": "Cc1cc(C)c(/C=C2\\C(=O)Nc3ccccc32)[nH]1", "activity, negative = inhibition": -6.06},
      {"compound": "CN1CCN(CC(=O)N2c3ccccc3C(=O)Nc3cccnc32)CC1", "activity, negative = inhibition": 12},
      {"compound": "NC(N)=NC(=O)Cc1c(Cl)cccc1Cl", "activity, negative = inhibition": 13.3},
      {"compound": "Nc1c2c(nc3ccccc13)CCCC2O", "note": "(stereo not given)", "activity, negative = inhibition": 13.8},
      {"compound": "CCCCCCCC/C=C\\CCCCCCCC(=O)NCc1ccc(O)c(OC)c1", "activity, negative = inhibition": 1.84},
      {"compound": "CC(=O)[C@]1(O)Cc2c(O)c3c(c(O)c2[C@@H](O[C@H]2C[C@H](N)[C@H](O)[C@H](C)O2)C1)C(=O)c1ccccc1C3=O", "activity, negative = inhibition": 31},
      {"compound": "CCN(CC)CCCN(c1ccccc1)C1Cc2ccccc2C1", "activity, negative = inhibition": -0.718},
      {"compound": "CN=C(NC#N)NCCSCc1nc[nH]c1C", "activity, negative = inhibition": 4.53},
      {"compound": "COc1ccc([C@@H]2Sc3ccccc3N(CCN(C)C)C(=O)[C@@H]2OC(C)=O)cc1", "activity, negative = inhibition": 9.77},
      {"compound": "Cc1scc2c1N(C(=O)CN1CCN(C)CC1)c1ccccc1NC2=O", "activity, negative = inhibition": 5.1},
      {"compound": "CCc1cccc(N(C)C(N)=Nc2cccc3ccccc23)c1", "activity, negative = inhibition": -6.78},
      {"compound": "CCN(CC)CCOCCOC(=O)C1(c2ccccc2)CCCC1", "activity, negative = inhibition": -0.627},
      {"compound": "C[N+](C)(C)CCOC(=O)CCC(=O)OCC[N+](C)(C)C", "activity, negative = inhibition": 6.31},
      {"compound": "COC(=O)C1=C(C)NC(C)=C(C(=O)OC(C)(C)CN(C)CCC(c2ccccc2)c2ccccc2)C1c1cccc([N+](=O)[O-])c1", "note": "(stereo not given)", "activity, negative = inhibition": -5.44},
      {"compound": "CNCCC(Oc1ccccc1OC)c1ccccc1", "note": "(stereo not given)", "activity, negative = inhibition": 9.13},
      {"compound": "COCCCC/C(=N\\OCCN)c1ccc(C(F)(F)F)cc1", "activity, negative = inhibition": 9.67},
      {"compound": "C[C@]12CC[C@@H]3c4ccc(O)cc4C[C@@H](CCCCCCCCCS(=O)CCCC(F)(F)C(F)(F)F)[C@H]3[C@@H]1CC[C@@H]2O", "note": "(stereo not given in full)", "activity, negative = inhibition": 12.4},
      {"compound": "NC(=O)N1c2ccccc2C=Cc2ccccc21", "activity, negative = inhibition": 11.1},
      {"compound": "CCC(=O)c1ccc2c(c1)N(CCCN(C)C)c1ccccc1S2", "activity, negative = inhibition": 2.96},
      {"compound": "O=C1NCN(c2ccccc2)C12CCN(CCCC(c1ccc(F)cc1)c1ccc(F)cc1)CC2", "activity, negative = inhibition": -9.34},
      {"compound": "CN(C)CC[C@@H](c1ccc(Br)cc1)c1ccccn1", "activity, negative = inhibition": 0.517},
      {"compound": "COc1cc(C(=O)OCCCN2CCCN(CCCOC(=O)c3cc(OC)c(OC)c(OC)c3)CC2)cc(OC)c1OC", "activity, negative = inhibition": 12.4},
      {"compound": "NS(=O)(=O)c1cc2c(cc1Cl)NC(C1CC3C=CC1C3)NS2(=O)=O", "note": "(stereo not given)", "activity, negative = inhibition": 11.9},
      {"compound": "c1ccc2c(c1)CCCC2C1=NCCN1", "note": "(stereo not given)", "activity, negative = inhibition": 9.44}
    ]}
  ]
}
